Screening data deposited in PubChem BioAssay by several laboratories.
MRP reversal: reversal of MRP1-mediated doxorubicin resistance, primary screen, H69AR cells, doxorubicin co-treatment; H69AR cells + 2 uM doxorubicin, CellTiter-Glo, 72 h; differential viability (reversal), % at 10 µM; 0.04% of 85,000 active; AID 602, 2007;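 active = viability drop by adding the cancer drug above about 55%, with treated viability meeting a 40% cutoff, limit read from the data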;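 also: viability without doxorubicin minus viability with 2 µM doxorubicin for each compound; larger differential means the compound sensitizes cells more to doxorubicin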
ERb coact inh: inhibitors of ERβ-SRC1 coactivator interaction, primary screen, biochemical, TR-FRET, ERβ LBD, SRC-1 peptide | Estrogen receptor beta (Homo sapiens), Q92731 | TR-FRET ER-beta LBD / SRC1-Cy5 peptide binding; receptor agonist-loaded with 1 µM estradiol | inhibition, % at 25.6 µM | 1.3% of 86,000 active | AID 633, 2007;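 active = compounds whose percent inhibition of the receptor-coactivator binding signal exceeds about 50% in the single-dose screen, limit read from the data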;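 also: 0% = receptor plus peptide wells without compound and 100% = peptide-only wells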
Target sequence (Q92731 whole entry, looked up, the tested form may be a part): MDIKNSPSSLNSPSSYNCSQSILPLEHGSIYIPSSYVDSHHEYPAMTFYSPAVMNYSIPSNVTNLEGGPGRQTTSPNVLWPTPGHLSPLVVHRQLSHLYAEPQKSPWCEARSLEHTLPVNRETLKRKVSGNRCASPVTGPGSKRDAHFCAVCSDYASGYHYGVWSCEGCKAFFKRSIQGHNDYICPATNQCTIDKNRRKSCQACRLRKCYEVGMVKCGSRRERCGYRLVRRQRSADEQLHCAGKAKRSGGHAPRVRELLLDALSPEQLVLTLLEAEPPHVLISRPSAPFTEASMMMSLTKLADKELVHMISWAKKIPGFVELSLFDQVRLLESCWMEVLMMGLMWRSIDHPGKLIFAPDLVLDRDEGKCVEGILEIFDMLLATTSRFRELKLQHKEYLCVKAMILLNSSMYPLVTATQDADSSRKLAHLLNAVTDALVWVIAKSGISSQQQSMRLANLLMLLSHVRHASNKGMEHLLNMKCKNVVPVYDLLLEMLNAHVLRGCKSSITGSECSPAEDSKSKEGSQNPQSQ
ERa SRC1 pot: enhancers of ERα–SRC-1 coactivator binding, primary screen, biochemical, TR-FRET, ERα LBD, low estradiol; Estrogen receptor (Homo sapiens), P03372; TR-FRET ERalpha-LBD/SRC-Cy5 coactivator binding, 2 h; 100 = basal binding, no effect; coactivator binding (% of control), % at 25.6 µM; 1.3% of 86,000 active; AID 639, 2007; in the data active = activity above about 200%;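 also: binding measured in presence of low estradiol as agonist stimulus; 0% = peptide alone without receptor and 100% = receptor with peptide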
MRP1 act: H69AR viability gain despite doxorubicin, primary screen, MRP-1 activator project, H69AR cells, CellTiter-Glo | 0.61% of 140,000 active | viability increase, % at 10 µM | viability rescue;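 active = viability gain under doxorubicin at or above a set limit, the compound median plus 3 SD, cut at about 4.7% in these data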;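 also: MRP-1 overexpressing cells given doxorubicin 25 µM after compound pretreatment; 18-22 h compound pretreatment then 72 h with doxorubicin before readout; 0% = doxorubicin-only wells and 100% = vehicle-treated cells without doxorubicin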
Smad3 inh: Smad3/FoxH1 peptide binding inhibitors, primary screen, biochemical, TR-FRET. TR-FRET Smad3/Dy647-FoxH1 peptide binding, europium anti-His. inhibition, % at 25 µM. 0.29% of 88,000 active. AID 630, 2007;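 active = compounds that reduce the energy-transfer binding signal between the protein and its labelled peptide by more than half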;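 also: 0% = Smad3 plus labelled peptide maximal FRET and 100% = peptide-only background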
ERa coact inh: ERα–SRC-1 coactivator interaction inhibitors, primary screen, biochemical, TR-FRET, ERα LBD, estradiol-bound; Estrogen receptor (Homo sapiens), P03372; AID 629, 2007; TR-FRET ER-alpha LBD / SRC-1 peptide; 1.7% of 86,000 active; inhibition, % at 25.6 µM; in the data active = inhibition above about 50%;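 also: 0% = receptor plus peptide control and 100% = peptide only without receptor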
* hit, by the source's call; nt = not tested or not shown; [ ] = another dose, or the depositor's remark. Shown are actives, neighbours in structure and some others; about 2.9% of the full set was active somewhere.

SMILES	MRP reversal	ERb coact inh	ERa SRC1 pot	MRP1 act	Smad3 inh	ERa coact inh
CCC(C)n1c(=S)[nH]c2c(sc3ccc([N+](=O)[O-])cc32)c1=O (centres undefined)	nt	nt	nt	-2.6	nt	nt
C/C(N)=C(/C#N)C(=O)CSc1nnc(COc2ccccc2Cl)o1	-28.4	59.3*	76.7	-1.3	14.3	58.4*
CCC(=O)/C=C1/Sc2ccccc2N1CC	15.4	-2.5	118.4	-1.5	17.2	-11.0
Cc1nnc2sc(-c3ccc(NC(=O)c4ccc(-c5ccc(Cl)cc5Cl)o4)cc3)nn12	-5.0	48.8	110.5	nt	-184.6	70.1*
Cc1nnc(SCC(=O)Nc2ccc(N3CCOCC3)cc2)n1-c1ccccc1	1.4	-3.9	106.2	-2.7	-2.8	-5.0
CC(C)C(=O)NC(C)C(c1cccs1)N1CCN(c2ccccc2)CC1 (centres undefined)	3.0	-14.8	97.6	1.1	5.8	-21.1
COc1ccc(/C=N/N2C(=O)CSC2=S)cc1	1.7	1.1	102.1	3.1	2.5	-6.9
COc1ccc(CCn2c(C)cc(C(=O)CSc3nnnn3-c3ccccc3)c2C)cc1OC	-6.6	-30.4	190.4	-1.1	15.7	64.5*[fluorescence artefact?]
CCSc1nc(-c2cccs2)nc2c1c(=O)n(C)c(=O)n2C	-5.2	1.4	110.6	nt	6.0	1.6
COc1ccc(NC(=O)C2CCCO2)cc1OC (centres undefined)	1.0	-0.1	106.7	0.1	71.5*	0.6
O=C(CSC1=NCCN1)c1ccccc1	nt	nt	nt	nt	12.6	nt
Cc1cc(C(=O)CSc2nnnn2-c2ccccc2)c(C)n1CCc1ccccc1	0.8	-0.3	110.9	0.3	4.3	4.4
O=C(NCc1ccccc1)C1CCN(S(=O)(=O)c2cc([N+](=O)[O-])ccc2Cl)CC1	nt	nt	nt	-3.3	nt	nt
CCn1cc([N+](=O)[O-])c(C(=O)N2N=C(c3ccc4ccccc4c3)CC2c2cc(Br)ccc2O)n1 (centres undefined)	-2.6	51.0*[fluorescence artefact?]	103.9	-7.4	3.5	41.1
CC(=O)N1CCN(c2ccc(Nc3ncnc4c3oc3ccccc34)cc2)CC1	-10.2	60.8*[fluorescence artefact?]	34.5	-2.7	9.3	56.2*[fluorescence artefact?]
CC1(C)Cc2c(c(-c3ccco3)[nH]c(=O)c2C#N)CS1	7.6	62.0*[fluorescence artefact?]	111.9	-0.8	-28.5	-12.3
CC(C)(C)C(=O)C[n+]1ccc(C(N)=O)cc1	nt	nt	nt	-0.5	nt	nt
c1ccc(Cc2nc3ccccc3n2Cc2ccccc2)cc1	nt	nt	nt	-0.8	nt	nt
COc1ccc2cc(C#N)c(N3CCN(Cc4nnnn4CCC(C)C)CC3)nc2c1	-11.3	16.9	108.1	-1.5	-4.2	4.6
COc1ccc(Cn2cc3c(-c4ccc(F)cc4)nnc-3c3cc(OC)c(OC)cc32)cc1	-1.6	34.0	262.4*[fluorescence artefact?]	-2.4	8.2	48.6
NC(=O)C1CCCNC1 (centres undefined)	-1.0	7.6	75.3	nt	-21.0	8.7
O=C(COC(=O)CN1C(=O)c2ccccc2C1=O)Nc1ncc(Cl)cc1Cl	1.6	55.8*	53.5	-0.6	-0.8	60.0*[fluorescence artefact?]
O=C(NCc1ccc(Cl)cc1)C(=O)NCC(c1ccco1)N1CCOCC1 (centres undefined)	nt	nt	nt	9.1*	nt	nt
Clc1ccc(-n2nnnc2Sc2ncnc3sccc23)cc1	0.2	-12.6	94.6	nt	16.8	-10.9
COc1ccc(OC2C(=O)N(Cc3ccc(F)cc3)C2c2cc(OC)c(OC)c(OC)c2)cc1 (centres undefined)	nt	nt	nt	-0.8	nt	nt
SMILES	MRP reversal	ERb coact inh	ERa SRC1 pot	MRP1 act	Smad3 inh	ERa coact inh
COc1cc(OC)cc(C(=O)OCc2cc3ccccc3[nH]c2=O)c1	6.3	7.7	498.8*[fluorescence artefact?]	-1.0	-17.4	-12.3
Clc1ccccc1-c1nn2c(-c3ccncc3)nnc2s1	-7.4	13.1	99.9	-1.5	0.5	3.7
C[N+](C)(N)Cc1nc(-c2ccc(Cl)cc2)no1	nt	nt	nt	nt	5.5	nt
O=S(=O)(Nc1ncnc2sc3c(c12)CCC3)c1ccc2ccccc2c1	-4.3	52.9*	58.7	-0.1	0.1	38.0
CCOc1ccc(Cn2nnc(C(=O)NCCc3ccccc3)c2N)cc1	0.4	2.5	118.1	7.8*	-3.0	6.7
C=C(C)COc1ccc(-c2nc(N)nc(C)c2Oc2ccccc2OC)c(O)c1	-1.1	59.4*[fluorescence artefact?]	285.5*[fluorescence artefact?]	1.4	13.1	29.5
Cc1ccc(S(=O)(=O)N2CCCN(S(=O)(=O)c3ccc(C)cc3)CC2)cc1	-0.4	-1.7	107.4	-3.1	-1.1	-3.6
O=c1[nH]c2cc3c(cc2cc1C(c1nnnn1C1CCCC1)N1CCSCC1)OCCO3 (centres undefined)	-7.7	9.6	214.9*[fluorescence artefact?]	-6.4	14.6	20.5
C=CCc1cccc(/C=N/c2ncccc2O)c1O	9.4	57.8*[fluorescence artefact?]	62.8	-0.9	15.9	21.5
O=C(O)c1cccc2cccc(-c3cccc4cccc(C(=O)O)c34)c12	nt	nt	nt	nt	66.6*	nt
Cc1c(C)c(C)c(CC2(C)CSC2)c(CC2(C)CSC2)c1C	nt	nt	nt	nt	4.5	nt
CC(=O)N1CCN=C1SCc1ccccc1Cl	2.0	-2.6	120.7	2.6	1.3	-2.4
CCCCN(C(=O)NC(=O)Nc1ccc(C)cn1)S(C)(=O)=O	nt	nt	nt	-0.3	nt	nt
CN1C(=O)C(=C2CCCCCC2)SC1=S	6.3	-11.4	103.3	-0.1	4.9	-6.2
C[C@H]1CN(CCO)CCN1c1ccccc1	nt	nt	nt	nt	7.3	nt
O=C(c1ccco1)N1CCN(C(=O)c2nn3cccnc3c2Cl)CC1	11.1	3.2	124.2	-3.0	13.8	-1.1
O=C(O)C[C@H](NC(=O)CP(=O)(O)O)C(=O)O.[NH-][C@@H]1CCCC[C@H]1[NH-].[Pt]	nt	nt	nt	nt	40.7	nt
Cn1nc(C(F)(F)F)c2cc(NC(=O)OCc3ccc(C(C)(C)C)cc3)sc21	21.8	1.5	93.7	7.1*	-16.1	7.2
COC(=O)c1ccc(CC(=O)c2ccc(O)cc2O)o1	nt	nt	nt	-1.0	nt	nt
CC1CC(C(F)(F)C(F)(F)F)n2nc(C(=O)O)cc2N1 (centres undefined)	-2.6	76.4*[fluorescence artefact?]	28.7	-1.2	3.3	63.9*
Cc1ccnc(NC(=O)c2c(O)c3ccccc3n(C)c2=O)c1	1.3	18.2	344.6*[fluorescence artefact?]	nt	4.3	21.3
O=c1c2c([nH]c3ccccc13)CCCC2	31.5	-6.3	98.3	-1.6	3.1	3.9
Cc1nc(/C=C/c2ccccc2)[nH]c(=O)c1-c1ccccc1	nt	nt	nt	-1.7	nt	nt
CC(NC(=O)C1CC1)C(c1cccs1)N1CCN(c2ccccc2)CC1 (centres undefined)	11.8	55.8*[fluorescence artefact?]	141.2	-2.3	-1.9	-7.0
COc1ccccc1OCc1nnc(SCCN2CCOCC2)o1	4.7	-7.3	147.6	-0.6	2.5	-6.2
CCCn1c2c(c(O)c(C(=O)Nc3nccs3)c1=O)CCCC2	9.8	3.4	105.5	-1.4	8.7	11.6
Cc1ccc(S(=O)(=O)N2CCC(C(=O)O)(c3ccccc3)CC2)cc1	nt	nt	nt	nt	-5.1	nt
N[C@@H](CSCc1ccccc1)C(=O)O	nt	nt	nt	nt	1.3	nt
N#C[C@@H](N=Nc1ccccc1C(=O)O)C(N)=O	nt	nt	nt	nt	11.7	nt
CC(C)[C@](N)(C(=O)O)c1ccccc1	nt	nt	nt	nt	-5.1	nt
